# Data as given in PubChem BioAssay (NCATS).
# Unmarked numbers belong to inactive results. Inconclusive results are not listed. Entries that show only a call come without a potency. The source made the active and inactive calls. Calls follow the shape of the dose curve; as a rule, active = well fitted curve in the direction sought with a large enough effect; inconclusive = small, poorly fitted or top-dose-only effect, or another doubt; inactive = no such curve, though single readings can be large; an effect the other way counts as inactive or inconclusive.
# Key:
# [1] = biological target: Glutathione peroxidase 1 (Homo sapiens) (UniProt P07203); assay: Primary qHTS Assay for Inhibitors of Recombinant Selenoprotein Glutathione Peroxidase 1 (GPX1) (AID 1845191); also: nearly all actives have a fitted effect of over 65% in size; also: potency is read from the fitted curve at half-maximal effect
# Glutathione peroxidase 1 (Homo sapiens), sequence (P07203 whole entry, looked up): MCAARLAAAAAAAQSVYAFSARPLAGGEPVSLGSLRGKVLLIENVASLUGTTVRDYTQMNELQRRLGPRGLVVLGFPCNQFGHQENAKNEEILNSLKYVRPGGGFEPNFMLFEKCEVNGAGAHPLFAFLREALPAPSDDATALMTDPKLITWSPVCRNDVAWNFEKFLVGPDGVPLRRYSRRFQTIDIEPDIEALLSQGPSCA
# Outline: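 Recombinant GPX1 (10 nM final) was preincubated with compound for 30 min at room temperature, then reacted with 1 mM GSH, 0.5 mM CHP, 0.5 mM NADPH and 100 nM glutathione reductase; NADPH fluorescence (340/450 nm) was read at 0 and 15 min.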
# [2] = biological target: Phospholipid hydroperoxide glutathione peroxidase GPX4 (Homo sapiens) (UniProt P36969); assay: Primary qHTS Assay for Inhibitors of Recombinant Selenoprotein Glutathione Peroxidase 4 (GPX4) (AID 1845192); also: nearly all actives have a fitted effect of over 65% in size; also: potency is read from the fitted curve at half-maximal effect; as to activity change, negative = inhibition: series mostly up to about 50 µM
# Phospholipid hydroperoxide glutathione peroxidase GPX4 (Homo sapiens), sequence (P36969 whole entry, looked up): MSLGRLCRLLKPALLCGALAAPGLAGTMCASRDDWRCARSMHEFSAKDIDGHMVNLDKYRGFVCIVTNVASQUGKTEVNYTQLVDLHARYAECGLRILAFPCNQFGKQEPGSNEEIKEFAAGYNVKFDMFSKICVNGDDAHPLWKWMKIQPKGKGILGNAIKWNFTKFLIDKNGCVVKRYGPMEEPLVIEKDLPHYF
# Outline: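 GR-coupled readout: 100 nM GR, 1 mM GSH, 0.5 mM NADPH; NADPH fluorescence (ex 340/em 450 nm) read at t=0 and after 15 min RT. GPX4 200 nM, preincubated 30 min with compound; substrate 0.5 mM CHP.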
# [3] = Viability counterscreen for antagonist of constitutive androstane receptor (CAR) against the NCATS DSHEA and TCM libraries (AID 1794837);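 also: compound exposure lasted 24 h before viability reading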
# Outline: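 Cells: HepG2 line carrying CYP2B6 reporter and hCAR, seeded and attached 5 h. Then pin-transferred test substances plus agonist CITCO at 48 uM final; 24 h incubation; fluorogenic viability reagent, 1 h.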
# [4] = Viability counterscreen for agonist of constitutive androstane receptor (CAR) against the NCATS DSHEA and TCM libraries (AID 1794838);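 also: HepG2 cells with CYP2B6 reporter and hCAR plus 0.75 µM PK11195 antagonist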
# Outline: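 Cell health was measured as CellTiter-Fluor signal in HepG2-CYP2B6-hCAR cells treated for 24 h with substances alongside the hCAR antagonist PK11195 (0.75 uM final).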
# [5] = biological target: Nuclear receptor subfamily 1 group I member 3 (Homo sapiens) (UniProt Q14994); assay: Primary qHTS for agonist of constitutive androstane receptor (CAR) against the NCATS DSHEA and TCM libraries (AID 1794839);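 also: HepG2 cells expressing human CAR with a CYP2B6 reporter plus PK11195 antagonist; luciferase reporter luminescence read with ONE-Glo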
# Nuclear receptor subfamily 1 group I member 3 (Homo sapiens), sequence (Q14994 whole entry, looked up): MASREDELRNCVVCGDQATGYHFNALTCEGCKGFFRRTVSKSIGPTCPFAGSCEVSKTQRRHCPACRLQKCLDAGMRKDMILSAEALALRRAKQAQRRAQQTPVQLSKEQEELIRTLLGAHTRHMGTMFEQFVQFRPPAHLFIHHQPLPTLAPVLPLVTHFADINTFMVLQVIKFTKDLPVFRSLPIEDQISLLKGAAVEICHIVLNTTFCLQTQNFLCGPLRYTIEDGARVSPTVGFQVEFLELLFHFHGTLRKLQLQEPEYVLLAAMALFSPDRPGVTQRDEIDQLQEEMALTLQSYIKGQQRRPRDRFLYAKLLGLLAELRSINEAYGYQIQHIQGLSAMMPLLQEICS
# Outline: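 qHTS, agonist mode: HepG2-CYP2B6-hCAR, 2,500 cells/well, 5 h attach; cpds + PK11195 0.75 µM final; 24 h, 37 °C, 5% CO2. Readouts: CellTiter-Fluor (405/540 nm), then ONE-Glo luminescence.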
# [6] = HepG2 viability counterscreen (readout 2: ATP content) against the NCATS DSHEA and TCM libraries (AID 1794840)
# Outline: (§1)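 Same wells read twice: first fluorescence from cleaved GF-AFC substrate (25 uM final, 30 min, 37C) for live-cell protease, then CellTiter-Glo luminescence after 30 min at room temperature for ATP. HepG2 cells were exposed ~24 h to substances.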
# [7] = HepG2 viability counterscreen (readout 1: protease activity) against the NCATS DSHEA and TCM libraries (AID 1794841);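 also: cells exposed to compounds for about 24 h before the protease read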
# Outline: as §1
# [8] = NCATS anti-infectives library activity on HEK293 viability as a counter-qHTS vs the C. elegans viability qHTS (AID 1745854);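 also: HEK293 cells exposed to compounds for 24 hr before the viability read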
# Outline: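 Cytotoxicity in human HEK293 cells is measured by ATP-dependent CellTiter-Glo luminescence following a 24 hr incubation with titrated library compounds at 37C. Top final concentration is 41.7 uM.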
# [9] = biological target: Luciferin 4-monooxygenase (Photinus pyralis) (UniProt P08659); assay: Primary firefly luciferase (FLuc) qHTS assay for identification of artifact compounds. (AID 1845220); also: nearly all actives have a fitted effect of over 60% in size; also: potency is read from the fitted curve at half-maximal effect; as to activity change, negative = inhibition: series mostly up to about 54 µM
# Outline: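 Reaction readout was CCD-imaged luminescence, taken 5 min after adding 10 nM purified firefly enzyme to compound-treated wells holding 10 uM luciferin and ATP in pH 7.6 buffer.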
# [10] = system: Nanoluciferase (engineered Oplophorus gracilirostris luciferase); assay: Primary Nanoluciferase (NLuc) qHTS assay for identification of artifact compounds. (AID 1845222);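 also: NLuc secreted into diluted conditioned medium of S16 cells; series mostly up to about 54 µM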
# Outline: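 Concentration-response data were obtained by luminescence after 5 min with Nano-Glo substrate at 1:100. The enzyme was diluted S16 NLuc-expressing cell medium, preincubated with compound for 15 min at RT. Curves were fitted with a 4-parameter Hill model.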
# [11] = Primary redox qHTS assay for identification of artifact compounds. (AID 1845223)
# Outline: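 Amplex Red (25 uM) and HRP (250 mU/mL) in HBSS, with compounds for 15 min, then 250 uM DTT for 30 min, room temperature, dark. Fluorescence 525/598 nm read; normalized to DMSO and 10 uM DA3003; Hill fit.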
# [12] = Primary fluorescence-based thiol-reactive (MSTI) qHTS assay for identification of artifact compounds. (AID 1845221); also: nearly all actives have a fitted effect of over 65% in size; also: potency is read from the fitted curve at half-maximal effect
# Outline: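 Compounds were incubated 1 h at room temperature in the dark with the MSTI probe (4 uM) in PBS pH 7.4, 2% DMSO. Signals were normalized between Acetyl-MSTI and MSTI.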
# [13] = biological target: Metallo-beta-lactamase type 2 (Klebsiella pneumoniae) (UniProt C7C422); assay: qHTS to identify inhibitors of the New Delhi Metallo-beta-lactamase (NDM): assay validation screen against the NCATS LOPAC Collection (AID 1794843);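 also: nitrocefin turnover by NDM-1 measured as 485 nm absorbance at plateau; series mostly up to about 38 µM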
# Metallo-beta-lactamase type 2 (Klebsiella pneumoniae), sequence (C7C422 whole entry, looked up): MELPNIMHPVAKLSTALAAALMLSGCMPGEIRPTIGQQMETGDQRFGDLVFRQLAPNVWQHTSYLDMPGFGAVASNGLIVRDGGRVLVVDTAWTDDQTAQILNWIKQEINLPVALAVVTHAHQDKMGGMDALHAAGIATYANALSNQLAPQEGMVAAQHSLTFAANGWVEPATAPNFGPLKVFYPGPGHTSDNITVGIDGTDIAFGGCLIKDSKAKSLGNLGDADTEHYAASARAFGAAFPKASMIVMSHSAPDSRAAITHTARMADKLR
# Outline: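 Nitrocefin hydrolysis (50 uM substrate stock) by NDM-1, 2 nM final, was followed by 485 nm absorbance after compound preincubation; buffer was 50 mM HEPES pH 7.0, 1 uM ZnSO4, 0.01% Tween20.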
smiles,measurement,setting,value
CC(CN1c2ccccc2Sc2ccc(S(=O)(=O)N(C)C)cc21)N(C)C (configuration not stated),Potency,[1],inactive
N#Cc1ccnc(Nc2cc(C3CCN(C4COC4)CC3)cc(N3CCC(F)(F)C3)n2)c1,Potency,[1],inactive
CS(=O)(=O)OCCCNCCCOS(C)(=O)=O,Potency,[1],inactive
same,Potency,[2],inactive
COc1cc(C[C@@H]2NCCc3cc(O)c(O)cc32)cc(OC)c1OC,Potency,[1],inactive
same,Potency,[2],inactive
COc1cc2[nH]c(C)c(CCN3CCN(c4ccccc4)CC3)c2cc1OC,Potency,[1],inactive
O=C(O)CC(O)(CC(=O)O)C(=O)O,outcome,[3],inactive
same,outcome,[4],inactive
same,outcome,[5],inactive
same,outcome,[6],inactive
same,outcome,[7],inactive
same,Potency,[1],inactive
same,Potency,[2],inactive
CC1(C)S[C@@H]2[C@H](NC(=O)[C@H](N)c3ccccc3)C(=O)N2[C@H]1C(=O)OCOC(=O)[C@@H]1N2C(=O)C[C@H]2S(=O)(=O)C1(C)C,Potency,[1],inactive
O=[N+]([O-])c1ccc(Oc2ccc(N=C=S)cc2)cc1,Potency,[1],inactive
C=CCNC1=C2C[C@@H](C)C[C@H](OC)[C@H](O)[C@@H](C)/C=C(\C)[C@H](OC(N)=O)[C@@H](OC)/C=C\C=C(/C)C(=O)NC(=CC1=O)C2=O,Potency,[1],inactive
CCCCCCCCCCCCCCCCCC(=O)[O][Al],"activity, negative = inhibition",[1],-27.3% [at 4.49 µM]
same,"activity change, negative = inhibition",[2],-12.8% [at 4.52 µM]
O=C(NO)c1ccc(CC(=O)N(CCO)c2ccccc2)cc1,outcome,[8],inactive
same,Potency,[1],inactive
same,Potency,[2],inactive
same,Potency,[9],inactive
same,Potency,[10],inactive
same,Potency,[11],inactive
CO[C@H]1C[C@@H]2CC[C@@H](C)[C@@](O)(O2)C(=O)C(=O)N2CCCC[C@H]2C(=O)O[C@H]([C@@H](C)C[C@@H]2CC[C@@H](O)[C@H](OC)C2)CC(=O)[C@H](C)/C=C(\C)[C@@H](O)[C@@H](OC)C(=O)[C@H](C)C[C@H](C)/C=C/C=C/C=C/1C,outcome,[8],inactive
same,Potency,[1],inactive
same,Potency,[2],inactive
same,Potency,[9],inactive
same,Potency,[10],inactive
same,Potency,[11],inactive
CCCC(=O)O[C@]1(C(=O)COC(=O)CC)[C@@H](C)C[C@H]2[C@@H]3CCC4=CC(=O)C=C[C@]4(C)[C@@]3(F)[C@@H](O)C[C@@]21C,Potency,[1],inactive
C=C1[C@H]2CC[C@H](C(=O)O)[C@@]23CC[C@H](C3)C1(C)C,outcome,[3],inactive
same,outcome,[4],inactive
same,outcome,[5],inactive
same,outcome,[6],inactive
same,outcome,[7],inactive
same,Potency,[2],inactive
same,Potency,[9],inactive
same,Potency,[12],inactive
same,Potency,[10],inactive
CCCCCCCCCC(=O)O,outcome,[6],inactive
same,outcome,[7],inactive
same,Potency,[1],inactive
same,Potency,[2],inactive
Cc1cc(-n2c(=O)[nH]c(=O)n(C)c2=O)ccc1Oc1ccc(S(=O)(=O)C(F)(F)F)cc1,Potency,[1],inactive
CN[C@H]1CC[C@@H](c2ccc(Cl)c(Cl)c2)c2ccccc21,outcome,[13],inactive
same,Potency,[1],inactive
same,Potency,[2],inactive
CN(C(=O)CO)c1c(I)c(C(=O)NCC(O)CO)c(I)c(C(=O)NCC(O)CO)c1I (configuration not stated),Potency,[1],inactive
same,Potency,[2],inactive
NC(=O)c1cnc(N[C@@H]2CCCC[C@@H]2N)nc1Nc1cccc(-n2nccn2)c1,Potency,[1],inactive
same,Potency,[2],inactive
CCCOc1ccc2nc(NC(=O)OC)sc2c1,Potency,[1],inactive
same,Potency,[2],inactive
Cc1ccc(/C(=C\CN2CCCC2)c2cccc(/C=C/C(=O)O)n2)cc1,Potency,[1],inactive
C[C@@H]1CN(CC(=O)N2CC(C)(C)c3ncc(Cc4ccc(F)cc4)cc32)[C@@H](CN2CCOC[C@H]2C)CN1,Potency,[1],inactive
same,Potency,[2],inactive
Cn1nnnc1SCC1=C(C(=O)O)N2C(=O)[C@@H](NC(=O)[C@H](OC=O)c3ccccc3)[C@H]2SC1,Potency,[1],9.04 µM (active)
Cc1onc(-c2ccccc2)c1C(=O)N1CCN(c2ccc([N+](=O)[O-])cc2Cl)CC1,outcome,[8],inactive
same,Potency,[1],inactive
same,Potency,[2],inactive
same,Potency,[9],inactive
same,Potency,[10],inactive
same,Potency,[11],inactive
NCCCC(=O)O,outcome,[13],inactive
same,Potency,[1],inactive
same,Potency,[2],inactive
CC1=C(C(=O)OCCN(Cc2ccccc2)c2ccccc2)C(c2cccc([N+](=O)[O-])c2)C(P2(=O)OCC(C)(C)CO2)=C(C)N1 (configuration not stated),Potency,[1],inactive
O=C(Cn1cnnn1)N[C@@H]1C(=O)N2C(C(=O)O)=C(CSc3nncs3)CS[C@H]12,Potency,[1],18 µM (active)
same,Potency,[2],inactive
O=C(Nc1ncc([N+](=O)[O-])s1)c1ccccc1O,outcome,[8],inactive
same,Potency,[1],inactive
same,Potency,[9],0.849 µM (active)
same,Potency,[12],2.38 µM (active)
same,Potency,[11],inactive
CN(C)C(=O)Nc1cccc(-c2ccc(N(C)C)cc2)c1,outcome,[8],inactive
same,Potency,[2],inactive
same,Potency,[12],2.67 µM (active)
same,Potency,[10],inactive
same,Potency,[11],inactive
CN(C)Cc1ccccc1,Potency,[1],inactive
same,Potency,[2],inactive
CC(C(=O)O)c1ccc(C2CCCCC2)c2ccccc12 (configuration not stated),Potency,[1],inactive
same,Potency,[2],15.8 µM (active)
Cc1cc(Nc2ccccc2C(=O)O)ccc1Cl,Potency,[1],inactive
C[C@H]1CO[C@@H]2Cn3cc(C(=O)NCc4ccc(F)cc4F)c(=O)c(O)c3C(=O)N12,outcome,[8],inactive
same,Potency,[2],inactive
same,Potency,[9],inactive
same,Potency,[10],inactive
same,Potency,[11],inactive
C1CNCCN1,Potency,[1],inactive
same,Potency,[2],inactive
CCC(C)(C)OC(=O)N[C@@H](Cc1c[nH]c2ccccc12)C(=O)N[C@@H](CCSC)C(=O)N[C@@H](CC(=O)O)C(=O)N[C@@H](Cc1ccccc1)C(N)=O,Potency,[1],inactive
O=P(O)(O)OC(CO)CO,Potency,[1],inactive
same,Potency,[2],inactive
CCOC(=O)[C@H](CCc1ccccc1)N[C@H]1CCCN2CCC[C@@H](C(=O)O)N2C1=O,Potency,[1],inactive
same,Potency,[2],inactive
CN1C(=O)c2sccc2N(C)c2nc(Nc3ccc(S(N)(=O)=O)cc3)ncc21,Potency,[1],inactive
NCCCC[C@H](NC(=O)[C@@H]1CCCN1C(=O)[C@@H]1CSSC[C@H](N)C(=O)N[C@@H](Cc2ccccc2)C(=O)N[C@@H](Cc2ccccc2)C(=O)N[C@@H](CCC(N)=O)C(=O)N[C@@H](CC(N)=O)C(=O)N1)C(=O)NCC(N)=O,Potency,[1],inactive
C[C@@H]1COCCN1c1cc(=O)n2c(n1)N(Cc1cncc(Cl)c1)[C@H](C(F)(F)F)CC2,Potency,[1],inactive
same,Potency,[2],inactive
